In PubChem BioAssay (EPA / NIEHS) one finds outcome and AC50 data, which are given here for 40 compounds.

SMILES strings stand for the structures. Active and inactive are the calls of the source. The calls were made as follows: active = hit-call score of the fitted dose curve at least 0.9, where 1 is the maximum; inactive = score below 0.9.

The assay deals with Signal transducer and activator of transcription 3 (Homo sapiens) (UniProt P40763). Nature of the assay: ATG_STAT3_CIS: Attagene CIS-FACTORIAL HepG2 Assay for human Signal Transducer and Activator of Transcription 3 (STAT3) (AID 2282963). The conditions noted are these: HepG2, Attagene cis-factorial STAT3 reporter transcription; actives raise or lower the signal. The procedure: ATG_CIS is a cell-based, multiplexed-readout assay that uses HepG2, a human liver cell line, with measurements taken at 24 hours after chemical dosing in a 24-well plate.ATG_STAT3_CIS is one of 52 assay component(s) measured or calculated from the ATG_CIS assay. It is designed to make measurements of mRNA induction, a form of inducible reporter, as detected with fluorescence intensity signals by Reverse transcription polymerase chain reaction (RT-PCR) and Capillary electrophoresis technology.Data from the assay component ATG_STAT3_CIS was analyzed into 1 assay endpoint. This assay endpoint, ATG_STAT3_CIS, was analyzed with bidirectional fitting relative to DMSO as the negative control and baseline of activity. Using a type of inducible reporter, measures of mRNA for gain or loss-of-signal activity can be used to understand the reporter gene at the transcription factor-level as they relate to the gene STAT3. Furthermore, this assay endpoint can be referred to as a primary readout, because this assay has produced multiple assay endpoints where this one serves a reporter gene function. To generalize the intended target to other relatable targets, this assay endpoint is annotated to the dna binding intended target family, where the subfamily is stat protein.
Signal transducer and activator of transcription 3 (Homo sapiens), sequence (P40763 whole entry, looked up): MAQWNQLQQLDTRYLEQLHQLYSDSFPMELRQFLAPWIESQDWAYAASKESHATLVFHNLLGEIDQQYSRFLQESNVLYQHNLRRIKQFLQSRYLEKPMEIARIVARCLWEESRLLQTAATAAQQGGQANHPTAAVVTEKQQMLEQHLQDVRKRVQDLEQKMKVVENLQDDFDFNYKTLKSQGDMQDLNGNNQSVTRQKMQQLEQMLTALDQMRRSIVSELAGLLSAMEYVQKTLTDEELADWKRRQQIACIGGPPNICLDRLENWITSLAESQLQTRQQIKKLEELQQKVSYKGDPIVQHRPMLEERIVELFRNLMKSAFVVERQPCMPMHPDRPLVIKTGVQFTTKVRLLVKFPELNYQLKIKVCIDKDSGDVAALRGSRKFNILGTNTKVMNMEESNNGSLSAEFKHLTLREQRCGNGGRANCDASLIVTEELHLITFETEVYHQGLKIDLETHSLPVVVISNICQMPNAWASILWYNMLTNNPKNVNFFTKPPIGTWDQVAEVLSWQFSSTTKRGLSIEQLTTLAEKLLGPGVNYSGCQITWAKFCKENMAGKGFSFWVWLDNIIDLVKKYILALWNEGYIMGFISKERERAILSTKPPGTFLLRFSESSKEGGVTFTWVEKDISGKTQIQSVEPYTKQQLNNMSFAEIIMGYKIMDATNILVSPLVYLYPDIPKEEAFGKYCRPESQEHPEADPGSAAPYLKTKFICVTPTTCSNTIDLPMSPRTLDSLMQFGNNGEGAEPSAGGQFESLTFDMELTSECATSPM
Human liver HepG2 cells are transiently transfected with multiple reporter transcription units (MRTUs) in 6-well plates using FuGene 6 reagent (Roche; 3 ml FuGene/1 mg DNA). The MRTU constructs are regulated by a cis-regulating element (promoter). […] A major difference between the CIS and TRANS system is that in CIS activities of endogenous TFs are measured, whereas the TRANS assay evaluates changes in activities of exogenous, chimeric NR-Gal4 proteins. […] At the end of 24 hour incubation, total RNA was isolated using TriZol reagent (Invitrogen). The isolated RNA is then reverse-transcribed using oligo(dT) primer and Mo-MLV reverse transcriptase (Invitrogen) with DNAse I (Ambion) treatment for 30 min. The one-tenth of the produced cDNA was amplified by PCR using Taq DNA polymerase (Invitrogen) and two reporter sequence-specific primers. The PCR products were fluorescently labeled by primer extension with 6-arboxyfluorescein (6-FAM) 5'-labeled reporter sequence-specific primer (2 min at 95 C, 20 s at 68 C and 10 min at 72 C) and these products were digested with 5U of HpaI (New England Biolabs) for 2h at 37 C. The fragments were purified using Qiaquick PCR columns (Qiagen), analyzed on an ABI 3130xL genetic analyzer (Applied Biosystems) with peak positions identified by using a set of X-rhodamine (ROX)-labeled MapMarker1000 molecular weight standards (BioVentures). The raw capillary electrophoresis data was processed using Attagraph software (Attagene).
Regarding `CC/C=C\C/C=C\C/C=C\CCCCCCCC(=O)O`, the compound was called inactive.
On to `CC(=O)Nc1ccc2c(c1)Cc1cc(NC(C)=O)ccc1-2`, for which the outcome was inactive.
Still for that read-out and setting: the value for `CC(C)C1=CC2=CC[C@@H]3[C@](C)(CCC[C@@]3(C)C(=O)O)[C@H]2CC1` was “inactive”; that for `NCCCN1CCN(CCCN)CC1` was “inactive”.
On to `COc1cc(C)ccc1C(C)C`, for which the compound was classed as inactive.
On to `[Cl][In]([Cl])[Cl]`, for which the result was inactive.
As for `Cc1ccc(C(C)(C)C)cc1`, the compound was classed as inactive.
As to `C=C(C)[C@H]1CC=C(C)CC1`, the compound was classed as inactive.
For the compound `C=C[Si](OC(C)=O)(OC(C)=O)OC(C)=O`, the result was inactive.
The same measure, in the same setting: the value for `CC(=O)OC(C)C` was “inactive”; that for `Cc1cccc(N(C)C(=S)Oc2ccc3ccccc3c2)c1` was “inactive”; that for `CC(C)COC(=O)C=Cc1ccccc1` was “inactive”.
The same measure, in the same setting: the value for `C=CCOCC(O)CCl` (stereo not given) was “inactive”; that for `CCCCCCCCc1ccc(Nc2ccc(CCCCCCCC)cc2)cc1` was “inactive”.
Still for that read-out and setting: to `Cc1cc(C)c(C)cc1C` belongs “inactive”; to `COc1cc(NC(=O)CC(C)=O)c(OC)cc1Cl`, “inactive”.
As for `CC(C)=CCC/C(C)=C\C#N`, the result was inactive.
As for `Cc1cc(=O)n(-c2ccccc2)n1C`, the compound was classed as inactive.
On the same count and under the same terms, the value for `CC(C)c1ccc2c(C(C)C)cc(C(C)C)c(S(=O)(=O)O)c2c1` was “inactive”.
The same measure, in the same setting: the value for `O=C(c1ccc(O)cc1)c1ccc(O)cc1O` was “inactive”; that for `CCc1c(C(=O)O)c(=O)cnn1-c1ccc(Cl)cc1` was “inactive”; that for `O=C(Nc1cccc(C(F)(F)F)c1)c1cc(Br)cc(Br)c1O` was “inactive”.
In the case of `O=S(=O)(O)c1ccc2cc(O)c(S(=O)(=O)O)cc2c1`, the compound was called inactive.
In the case of `C[Si](C)(C)O[Si](O)(O)O`, the result was inactive.
The same measure, in the same setting: the value for `CC(C)c1ccc2cc(C(C)C)ccc2c1` was “inactive”; that for `O=C1CCCC(=O)O1` was “inactive”.
For the compound `CCOC(=O)c1ccc(N(C)C)cc1`, the call was inactive.
Still for that read-out and setting: to `CCCCCCCC/C=C\CCCCCCCC(=O)O` belongs “inactive”.
On the same count and under the same terms, the value for `CNC(=S)N(C)C` was “inactive”.
As for `CC(C)(C)C(=O)C=Cc1ccc(Cl)cc1`, the concentration at half-maximal activity (AC50) is 164 µM (active).
`C=COCCCC`: the compound was classed as inactive.
Still for that read-out and setting: the value for `CCCCC(CC)COCC1CO1` (stereo not given) was “inactive”.
With `CCCCCCCC(C)=O`, the result was inactive.
For the compound `OCCCS`, the compound was called inactive.
The same measure, in the same setting: the value for `Cc1cnc(NC(=O)C2=C(O)c3ccccc3S(=O)(=O)N2C)s1` was “inactive”.
On to `CC(=O)C=CC1C(C)=CCC(C)C1(C)C` (stereo not given), for which the result was inactive.
Turning to `O=C(O)CCCC[C@@H]1SC[C@@H]2NC(=O)N[C@@H]21`, the call was inactive.
Still for that read-out and setting: to `O=C(O)c1ccccc1Nc1cccc(C(F)(F)F)c1` belongs “inactive”; to `CC(C)(C)c1ccc(OC(=O)c2ccccc2O)cc1`, “inactive”; to `COC(=O)c1c(C)cc(O)c(C)c1O`, “inactive”.

As usually defined, the AC50 is the concentration giving half of the maximal activity seen.
